The list is not random: actives were taken first. Their share in the collection is about 6%.
DRD3 agonist: agonists of human D3 dopamine receptor. D3R DiscoveRx beta-arrestin cells, luminescence, 90 min. 0.58% of 410,000 active. P35462. max activation, %. AID 652048; in the data active means max activation above about 30%; further: 0% is about no effect
Target sequence (P35462 whole entry, looked up): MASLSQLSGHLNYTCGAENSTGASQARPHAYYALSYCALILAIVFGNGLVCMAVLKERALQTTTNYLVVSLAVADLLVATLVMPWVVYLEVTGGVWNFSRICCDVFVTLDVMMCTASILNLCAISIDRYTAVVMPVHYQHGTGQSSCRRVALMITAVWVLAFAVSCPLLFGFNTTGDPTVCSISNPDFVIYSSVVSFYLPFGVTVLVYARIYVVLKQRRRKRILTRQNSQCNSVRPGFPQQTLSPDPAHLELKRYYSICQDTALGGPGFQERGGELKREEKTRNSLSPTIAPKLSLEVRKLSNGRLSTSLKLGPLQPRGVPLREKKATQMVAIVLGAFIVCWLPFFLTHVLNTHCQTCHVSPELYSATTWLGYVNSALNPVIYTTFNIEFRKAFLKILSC
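Cells at 1500/well, incubated overnight, then treated with pinned compounds (dopamine as control) for 90 min at 37 degrees C. DiscoveRx reagent added for 30 - 60 minutes at room temperature; luminescence read.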
D1 antag: blocks dopamine activation of the human D1 receptor; P21728; HEK293 TREx D1 cells, calcium flux, dopamine EC80; stronger effect = lower value; activity change, negative = inhibition, % at 10 µM; 3.2% of 360,000 active; AID 504652; in the data active means activity change below about -30%; further: on the % scale 0 is the no-effect control and ±100 the full control effect
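Compound effects on dopamine-evoked calcium signalling were measured in tetracycline-induced HEK293 Trex D1 cells. Dopamine at EC80 followed a 180 s compound pre-read, and fluorescence was tracked kinetically for 180 s more.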
DRD3 antagonist: D3 dopamine receptor (human) antagonism | 2.5% of 360,000 active | D3R cells, DiscoveRx beta-arrestin luminescence, antagonist mode; stronger effect = lower value | P35462 | max response, negative = inhibition, % | AID 652054; in the data active means max response below about -50%; further: on the % scale 0 is the no-effect control and ±100 the full control effect
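Cells plated overnight at 1500 cells/well, then exposed to library compounds with dopamine controls for 90 minutes at 37 degrees C. DiscoveRx reagent added for 30–60 minutes at room temperature; luminescence read, quantitative HTS format.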
D1 agonist: agonists of human D1 dopamine receptor; P21728; HEK293 T-REx D1 cells, calcium flux, agonist mode; activation, % at 2 µM; 1% of 360,000 active; AID 504660; in the data active means activation above about 30%; further: 0% is about no effect
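Inducible HEK293 T-REx D1 cells, force-coupled to calcium signalling, were plated at 4000 cells/well with tetracycline and held overnight at 30 C. After no-wash calcium dye loading, compound-evoked calcium rise over 180 s flagged agonists.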
D1 PAM: potentiators of human D1 dopamine receptor. P21728. HEK293 TREx D1 cells, calcium flux, dopamine EC20 potentiation. potentiation, % at 10 µM. 0.036% of 360,000 active; in the data active means potentiation above about 30%; further: 0% is about no effect
* = called active by the depositor; ? = inconclusive; nt = no result shown.

SMILES	DRD3 agonist	D1 antag	DRD3 antagonist	D1 agonist	D1 PAM
COc1cccc(NC(=O)c2sc3nc(C)c(C(=O)Nc4ccc(C)cc4C)c(-c4ccc(C)o4)c3c2N)c1	4	7	nt	8	-1
Cc1cccc(C)c1NC(=O)NCCCN1CCN(c2ccccc2)CC1	38*	-36*	?	1	-12
O=C(Cc1ccc(F)cc1)Nc1cccc(-c2nc3cccnc3s2)c1	-7	-3	nt	-1	3
O=C1CCC/C1=C\Nc1ccc(Cl)c([N+](=O)[O-])c1	-6	-40*	3	9	-2
CCOC(=O)c1c(-c2ccccc2)csc1NC(=O)c1nc(S(=O)(=O)CC)ncc1Cl	-19	-47*	nt	3	-4
c1ccc(-c2ncc(-c3ccn[nH]3)s2)cc1	4	2	7	5	-3
Cc1cn2c(=O)cc(COC(=O)COc3ccccc3C)nc2s1	0	-30*	nt	13	-9
O=C(NS(=O)(=O)c1ccc2c(c1)OCCO2)c1ccccc1	2	-17	-85*	1	-4
O=C(CSc1nnc(-c2c[nH]c3ccccc23)n1C1CC1)NC1CCS(=O)(=O)C1 (stereo unspecified)	-3	nt	-9	nt	nt
O=C(NCCN1CCC(n2c(=O)[nH]c3ccccc32)CC1)c1ccccc1C(F)(F)F	-13	nt	-77*	nt	nt
Cc1ccc(S(=O)(=O)c2nnn3c2nc(NC(C)C)c2sccc23)cc1	-10	-30*	nt	5	-7
COc1cc2c(cc1NC(=O)COc1ccc(Br)cc1C)oc1ccccc12	-19	-1	nt	1	-4
Cc1cc(O)c(C(c2ccccc2)N2CCN(c3ccccc3)CC2)c(=O)n1Cc1ccco1 (stereo unspecified)	-14	-16	nt	-2	-3
COc1ccc(-c2cc(C3CCN(c4cc(Cl)nc(N)n4)CC3)[nH]n2)cc1	37*	2	21	17	-1
CN(C)c1ccc(C2CNC(c3ccc(Cl)c([N+](=O)[O-])c3)c3[nH]c4ccccc4c32)cc1 (stereo unspecified)	-5	8	-27	2	-9
CCc1ccccc1N(C)S(=O)(=O)c1ccc(-c2cc(C)no2)s1	0	-11	10	10	-5
CCn1c(-c2cc(Br)cc(OC)c2O)nc2cc(S(=O)(=O)N(C)C)ccc21	37*	-3	-5	2	0
COc1ccc(C(=O)Nc2nc3n(n2)C(c2ccc(Cl)cc2)C=C(c2ccccc2)N3)cc1OC (stereo unspecified)	5	-2	nt	39*	-1
CCC(C(=O)Nc1cc(-c2nc3cccnc3s2)ccc1C)c1ccccc1 (stereo unspecified)	9	35	nt	0	3
COc1ccc(CCNC(=O)c2cc(-c3cc(C)cc(C)c3O)n[nH]2)cc1OC	3	-18	3	2	1
COCC(=O)N1CCC(c2nc3ccccc3[nH]2)CC1	-4	nt	-6	nt	nt
Cc1ccc(NC(=S)NCCSc2ccc(Cl)cc2)c(C)c1	-1	-33*	-24	22	-6
COc1cccc(-c2sc3ccc(OC)cc3c2C#CC(C)(C)O)c1	71*	nt	-11	0	0
CC(C)c1ccc(NC(=O)COc2ccccn2)cc1	-16	-91*	0	2	-9
Cc1noc(/C=C/N(C)C)c1S(=O)(=O)N1CCN(c2ccccc2)CC1	-2	-37*	16	1	-5
SMILES	DRD3 agonist	D1 antag	DRD3 antagonist	D1 agonist	D1 PAM
COc1ccc(CNS(=O)(=O)c2ccc(C3CNC(=O)C3)cc2)cc1 (stereo unspecified)	3	8	-142*	-2	2
CCCOc1ccccc1C(=O)N1CCC(c2nc3ccccc3s2)CC1	9	-9	nt	1	0
Cc1ccc(NC(=O)C(C)OC(=O)Cc2c[nH]c3ccccc23)cc1 (stereo unspecified)	-7	-56*	19	-1	-2
O=C(O)c1cc([N+](=O)[O-])cc2c1nnn2O	-25	0	-68*	1	3
CCc1ccc(CNC(=O)C2CCCN(c3nnc(C)c4c(C)n(-c5ccc(OC)cc5)nc34)C2)cc1 (stereo unspecified)	31*	15	nt	3	19
Brc1ccc(CNCCCSc2nnnn2-c2ccccc2)cc1	9	-4	nt	95*	1
COc1ccc(CCNC(=O)c2cccc(S(=O)(=O)N3CCCCC3)c2)cc1	-8	-6	-21	7	-6
Cc1cc(SCC(=O)Nc2ccc(O)cc2)n2nc(C)c(-c3ccccc3)c2n1	7	-50*	11	3	-4
O=C(c1ccc(F)cc1)C1CCN(C(=O)c2ccc(Cl)cc2)CC1	-5	nt	-28	nt	nt
COc1ccccc1CNC(=O)CSCc1cnn(-c2ccccc2)c1-n1cccc1	3	3	17	10	8
COC(=O)C(C)Sc1nc2c([nH]c3ccccc32)c(=O)n1-c1ccc(OC)cc1 (stereo unspecified)	-7	-7	nt	1	-7
CC(=O)c1cccc(NC(=S)NC(=O)c2ccccc2Cl)c1	-5	-31*	-20	6	-3
Cc1ccc(S(=O)(=O)NCC(=O)OCc2csc(-c3ccccc3)n2)cc1	0	4	14	2	-3
COc1ccc(C(CNC(=O)c2ccc(C)c(S(=O)(=O)N3CCOCC3)c2)N2CCCC2)cc1 (stereo unspecified)	-19	nt	-71*	nt	nt
CCOc1ccc(C(=O)/C=C/c2ccc(SC)cc2)cc1	-9	-30*	8	18	0
N#Cc1ccc(OC(=O)c2cc(-c3ccc(Cl)cc3)on2)cc1	-8	-38*	nt	3	0
Cc1cc(Cl)ccc1NS(=O)(=O)c1c(C(=O)N2CCCCCC2)c(C)n(C)c1C	1	4	nt	0	-4
COc1ccc(/C=C/C(=O)c2ccc(O)cc2)cc1COc1ccc(F)cc1	-20	7	?	5	-9
Cc1cc(-c2ccccc2)nc2[nH]n(-c3ccccc3)c(=O)c12	-7	5	-68*	-1	-3
O=S(=O)(c1ccccc1)c1nnn2c1nc(NCc1ccc(Cl)cc1)c1sccc12	-4	-34*	nt	0	-5
Cc1cc(C)c2c(n1)sc1c(=O)n(-c3cc(Cl)ccc3C)nnc12	-4	-5	nt	0	3
Oc1ccccc1-c1nc2cnccn2c1Nc1ccc(Cl)cc1	7	3	nt	3	0
O=C(C1CCN(S(=O)(=O)c2cccc3nsnc23)CC1)N1CCc2ccccc2C1	1	-44*	-6	2	-14
COc1ccccc1CN1CCN(Cc2ccc3ccccc3c2)CC1	-2	36	-90*	6	-9

Source: PubChem BioAssay (National Center for Advancing Translational Sciences (NCATS))
